These results are taken from PubChem BioAssay (Tox21).

Records with an inconclusive call do not appear. A number with no mark means an inactive call. Calls follow the shape of the dose curve; as a rule, active = well fitted curve in the direction sought with a large enough effect in the signal ratio in the repeat runs (not every such curve was filed as active); inconclusive = weak or mixed curves, or effect the other way; inactive = no such curve, though single readings can be large or run the other way; the % refers to the signal ratio.
% is scaled to controls: 0 for no effect and ±100 for the full control effect.

The target in the test is Estrogen receptor (Homo sapiens) (UniProt P03372). Kind of test: qHTS assay to identify small molecule antagonists of the estrogen receptor alpha (ER-alpha) signaling pathway (AID 743069). Conditions: HEK293 ER-alpha-UAS-bla, beta-lactamase ratio, antagonist mode; series mostly up to 69.4 µM; activity, negative = inhibition: at the top concentration. An excerpt: National Center for Advancing Translational Sciences [NCATS]
Chain of Estrogen receptor (Homo sapiens) (P03372 whole entry, looked up): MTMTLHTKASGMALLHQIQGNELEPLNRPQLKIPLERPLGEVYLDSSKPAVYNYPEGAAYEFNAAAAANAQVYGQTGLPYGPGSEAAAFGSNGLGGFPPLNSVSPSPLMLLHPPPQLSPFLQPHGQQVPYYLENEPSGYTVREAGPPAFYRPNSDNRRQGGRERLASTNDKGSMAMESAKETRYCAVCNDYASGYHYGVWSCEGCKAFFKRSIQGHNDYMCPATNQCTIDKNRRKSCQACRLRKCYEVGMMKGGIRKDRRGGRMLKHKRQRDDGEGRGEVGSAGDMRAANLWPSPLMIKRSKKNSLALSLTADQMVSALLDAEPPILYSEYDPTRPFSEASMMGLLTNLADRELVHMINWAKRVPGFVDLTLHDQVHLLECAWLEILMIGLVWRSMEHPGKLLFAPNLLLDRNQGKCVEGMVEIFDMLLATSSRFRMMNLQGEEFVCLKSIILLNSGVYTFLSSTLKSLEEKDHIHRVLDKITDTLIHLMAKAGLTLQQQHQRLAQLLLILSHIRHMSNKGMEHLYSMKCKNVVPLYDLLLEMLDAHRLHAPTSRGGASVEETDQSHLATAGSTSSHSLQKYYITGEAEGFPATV
NIH Chemical Genomics Center [NCGC]
U.S. Environmental Protection Agency [EPA]
National Institutes of Environmental Health Sciences [NIEHS]
National Toxicology Program [NTP]
U.S. Food and Drug Administration [FDA]
Estrogen receptor (ER), a nuclear hormone receptor, plays an important role in development, metabolic homeostasis and reproduction. Two subtypes of ER, ER-alpha and ER-beta have similar expression patterns with some uniqueness in both types. Endocrine disrupting chemicals (EDCs) and their interactions with steroid hormone receptors like ER causes disruption of normal endocrine function. To identify the compounds that inhibit ER signaling, an ER-alpha-UAS-bla GripTiteTM cell line (Invitrogen, Carlsbad, CA, USA) containing a beta-lactamase reporter gene under the control of an Upstream Activator Sequence (UAS) stably integrated into HEK293 cells was used to screen the Tox21 10K compound library.
Tox21 Assay Protocol Summary:
ER-alpha-bla cells were cultured in assay medium containing 2% charcoal stripped FBS overnight in the culture flasks before the assay was performed. The cells were dispensed at 5,000 cells/5 uL of assay medium per well into black wall/clear-bottom 1536-well plates using a Multidrop Combi (ThermoFisher Scientific, Waltham, MA) dispenser. After the assay plates were incubated at a 37C and 5% CO2 for 4 hr, 23 nL of compounds dissolved in DMSO, positive controls or DMSO only was transferred to the assay plate by a Pintool station (Kalypsys, San Diego, CA), followed by addition of 1 uL of 17beta-estradiol in assay medium using a Flying Reagent Dispenser (Aurora Discovery, San Diego, CA). The plates were incubated at 37C and 5% CO2 for 18 hr. Then 1 uL of LiveBLAzerTM B/G FRET substrate was added using a Flying Reagent Dispenser, the plates were incubated at room temperature for 2 hours, and fluorescence intensity was measured by an Envision plate reader (PerkinElmer, Shelton, CT).
(In general: In qHTS, concentration-response curves come from the screen itself.)
As to `N[C@H]1C(O)O[C@H](CO)[C@@H](O)[C@@H]1O` (stereo not given in full), the “activity, negative = inhibition” value was 5.86%.
On to `CC/C=C/CCCCCCCCCCOC(C)=O`, for which the “activity, negative = inhibition” value is 19.5%.
As for `COCCCOc1cc(C[C@@H](C[C@H](N)[C@@H](O)C[C@H](C(=O)NCC(C)(C)C(N)=O)C(C)C)C(C)C)ccc1OC`, the “activity, negative = inhibition” value was -17.8%.
On to `CCCCNCC`, for which the “activity, negative = inhibition” value is -0.835%.
Regarding `CN(C)CCCN(C)C`, the activity, negative = inhibition was 3.46% [at 6.71 µM].
Then `C/C=C(\C)C(=O)OC/C=C(\C)CCC=C(C)C`, with -7.95%; and `CCCC(=O)C(CC)Sc1ccoc1C` (stereo not given), with -12.9%; and `CC(C)(C)C(=O)NCCCC(=O)O`, with 7%.
Then `Clc1cc(Cl)c(Cl)c(Cl)c1Cl`, with -3.21%; and `NCC1CCC(C(=O)Oc2ccc(CCC(=O)O)cc2)CC1` (stereo not given), with 5.27%.
Then `N=C(N)S(=O)O`, with 9.22%.
For `CCCCS`, the “activity, negative = inhibition” value was -3.19% [at 79.1 µM].
Next, `COc1cnc(NS(=O)(=O)c2ccc(N)cc2)nc1`: -2.58% [at 32.6 µM].
For `CCOC(=O)CC`, the “activity, negative = inhibition” value is 13.4%.
Then `CC(O)C(CO)C(C)O` (stereo not given), with 12.8% [at 79.1 µM]; and `CC(C)CC(O)Cc1ccccc1` (stereo not given), with 65.1%; and `O=C(O)Cc1ccccc1Oc1ccc(Cl)cc1Cl`, with -14.7%.
Then `CCOC(=O)COc1ccc2c(C)c(CCN(CC)CC)c(=O)oc2c1Cl`, with 4.74%.
Then `CC(CN1CC(=O)NC(=O)C1)N1CC(=O)NC(=O)C1` (stereo not given), with -15%; and `CC1=C(O)C(=O)CO1`, with 7.59%.
On to `CC(C)C[P+](C)(CC(C)C)CC(C)C`, for which the “activity, negative = inhibition” value was 7.01% [at 79.1 µM].
For the compound `CCCCCCCCCCCCCCCCN(C)C`, the activity, negative = inhibition was -6.54% [at 6.71 µM].
Then `C=CCn1cc[n+](C)c1`, with 3.36% [at 79.1 µM].
Then `O=C1c2ccccc2C(=O)N1CO`, with 1.51% [at 79.1 µM]; and `C[C@@H]1CC[C@@]2(OC1)O[C@H]1C[C@H]3[C@@H]4CC[C@H]5C[C@@H](O)CC[C@]5(C)[C@H]4CC(=O)[C@]3(C)[C@H]1[C@@H]2C`, with 15.9% [at 32.6 µM]; and `CCN1CCN(C(=O)N[C@@H](C(=O)N[C@@H]2C(=O)N3[C@@H]2SC(C)(C)[C@H]3C(=O)O)c2ccccc2)C(=O)C1=O`, with -8.37%.
On to `BrCCOc1ccccc1`, for which the “activity, negative = inhibition” value was -2.89% [at 79.1 µM].
Next, `CCOC(=O)[C@H](CCc1ccccc1)N[C@H]1CS[C@H](c2cccs2)CN(CC(=O)O)C1=O`: 6.5%; `CCc1ccc(CC)cc1`: -26.4% [at 79.1 µM].
Next, `Cc1ccc2cccnc2c1`: -8.57%.
Then `C=CCCCCCCCCOC(C)=O`, with 14%; and `Cc1ccccc1OCC(=O)O`, with -12.5%.
`O=Cc1ccc(C(=O)O)cc1`: the “activity, negative = inhibition” value is -6.47% [at 79.1 µM].
Then `NS(=O)(=O)c1cc2c(cc1C(F)(F)F)NCNS2(=O)=O`, with -5.8% [at 32.6 µM]; and `COc1cc(OC)cc(OC)c1`, with 4.94%; and `COC(=O)c1ccc(C(=O)O)cc1`, with 11.3%.
Then `CCCCCCCOC(C)=O`, with -10.1%; and `CCC(C)c1nccnc1OC` (stereo not given), with 4.64%; and `COC(=O)N/N=C/c1c[n+]([O-])c2ccccc2[n+]1[O-]`, with -4.57%.
Then `Cc1ccc(OC(=O)CC(C)C)cc1`, with 18.5%.
